Bioassay records deposited in PubChem BioAssay by several laboratories.
The list is not random: actives were taken first. Their share in the collection is about 1.6%.
V-ATPase pHluor – regulators of yeast V-ATPase proton transport; response, % at 10 µM; S. cerevisiae, pHLuorin cytosolic pH fluorescence; hit rate 0.37% among 350,000; in the data active means response mostly above about 7.3%, no sharp cut-off; inactive means mostly below about 5.4%; further: actives read high
PG9 binder – PG9 antibody binding by small molecule. inhibition, % at 6.7 µM. hit rate 0.43% among 360,000. AID 624416. TR-FRET gp120-PG9 antibody binding; in the data active means inhibition above about 8.5%
NPR1 activator – GC-A (human) enzyme activation | P16066 | HEK293 GC-A cells, cGMP TR-FRET, EC30 ANP; 0% at EC30 ANP, 100% saturating ANP | activation, % at 10 µM | hit rate 0.14% among 370,000 | AID 1671463; in the data active means activation above about 40%
NPR2 activator – GC-B (human) receptor activation. activation, % at 10 µM. P20594. hit rate 0.11% among 370,000. AID 1920062. HEK293-GC-B cells, CNP EC30, cGMP TR-FRET; 0% at EC30 CNP, 100% saturating CNP;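 active means activation at 10 µM reaching about 35% in either raw or pattern-adjusted values, limit read from the data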
NR1D1 modulator – modulators of human Rev-erb alpha DNA binding. P20393. Rev-erbα–FITC-DNA binding, fluorescence polarization, 90 min. activity, % at 10 µM. hit rate 0.79% among 370,000;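 active means activity above about 14%, limit read from the data; passing the limit was not always enough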;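 further: 0% = DMSO wells with 35 nM protein and 100% = DMSO wells with 750 nM protein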
Target sequence (P20393 whole entry, looked up): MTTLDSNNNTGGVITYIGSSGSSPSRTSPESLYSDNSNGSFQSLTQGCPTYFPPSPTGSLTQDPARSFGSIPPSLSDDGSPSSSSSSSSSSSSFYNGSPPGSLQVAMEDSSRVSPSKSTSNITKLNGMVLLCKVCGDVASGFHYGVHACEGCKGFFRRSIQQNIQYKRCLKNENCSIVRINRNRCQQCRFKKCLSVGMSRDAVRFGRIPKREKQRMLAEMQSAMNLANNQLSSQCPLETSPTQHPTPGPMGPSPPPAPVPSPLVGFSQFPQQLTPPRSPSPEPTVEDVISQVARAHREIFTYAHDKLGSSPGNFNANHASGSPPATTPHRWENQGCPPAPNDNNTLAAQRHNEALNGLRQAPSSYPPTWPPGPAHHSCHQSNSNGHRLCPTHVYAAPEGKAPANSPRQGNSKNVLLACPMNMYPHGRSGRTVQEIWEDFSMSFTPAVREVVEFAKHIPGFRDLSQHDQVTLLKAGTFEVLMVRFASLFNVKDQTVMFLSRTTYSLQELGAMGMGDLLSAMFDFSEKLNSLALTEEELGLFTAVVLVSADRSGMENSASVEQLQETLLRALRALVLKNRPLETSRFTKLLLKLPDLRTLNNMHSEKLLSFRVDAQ
* marks the source's active call; other numbers are inactive results; x = not tested or not shown.

SMILES	V-ATPase pHluor	PG9 binder	NPR1 activator	NPR2 activator	NR1D1 modulator
O=S1(=O)c2c(NCc3ccco3)cccc2Oc2ccccc2CN1Cc1cn(Cc2ccc(F)cc2)nn1	x	x	-1	3	7
CCOC(=O)c1cc(-c2csc(COc3ccccc3Cl)n2)on1	2	-1	63*	8	3
COc1ccccc1C(=O)OCC(=O)NC1CCCC1	259*	0	3	3	2
C=CCN1CCCC1CNC(=O)c1cc2[nH]nnc2cc1OC (stereo unspecified)	15*	0	3	-3	0
C=CCNC(=O)/C(C#N)=C/c1c(C)nn(-c2ccc(Cl)cc2)c1Cl	1	-4	46*	4	-3
Cc1cccc2sc(NNC(=O)c3ccc(S(=O)(=O)N4CCc5ccccc5C4)cc3)nc12	3	-2	1	-1	7
COc1ccc(CCNc2oc(Cc3cccc4ccccc34)nc2C#N)cc1OC	1	0	8	11	-1
C=C1CC[C@H](O)C/C1=C/C=C1\CCC[C@]2(C)C([C@H](C)/C=C/[C@H](C)C(C)C)CC[C@@H]12 (stereo partly specified)	x	x	x	x	-4
Cc1cccc2sc(NC(=O)CN(C)S(=O)(=O)c3cccs3)nc12	-1	-2	42*	-1	-1
COc1ccc(CCNc2oc(COc3ccc(Br)cc3)nc2C#N)cc1OC	10.0*	3	10	-3	-1
CCC(=O)Nc1cccc(NC(=O)c2ccc(C)cc2Cl)c1	16*	-1	5	2	0
O=C(Nc1ccc(-c2nc3ncccc3o2)cc1)c1ccc(Br)o1	0	41*	0	3	22
CC1(C)CC(=O)C2=C(C1)NC(Nc1nc3ccccc3o1)=NC21CCCC1	0	-1	0	-3	-7
CCOC(=O)C1CCN(C(=S)Nc2cc(C)ccc2C)CC1	22*	0	4	4	-1
C[Si](C)(C)O[Si](C)(C)O[Si](C)(C)C	x	x	x	x	-4
O=[N+]([O-])c1c(Nc2ccccn2)cc(Cl)c2nonc12	33*	1	50*	43*	-7
CN1CCN(C2=C(Cl)C(=O)C(c3cnc(N4CCCCC4)s3)=C(Cl)C2=O)CC1	17*	x	x	x	x
Cc1ccc(/C=C2/NC(=O)N(Cc3ccccc3)C2=O)s1	2	-2	3	-1	-1
Cc1nn(-c2ccc(Cl)cc2)c(Cl)c1/C=C(\C#N)C(N)=O	2	-1	49*	5	0
O=C(O)c1ccccc1Nc1cc(Cl)c2nonc2c1[N+](=O)[O-]	0	-1	-3	-7	5
O=C(c1ccccc1CCc1ccccc1)N1CCCC1	40*	1	-7	1	-5
O=[N+]([O-])c1c(Nc2ccc(O)cc2)cc(Cl)c2nonc12	-2	2	62*	50*	0
Cc1cccc2sc(NC(=O)CN(C)S(=O)(=O)c3ccc(Br)s3)nc12	-65	4	14	0	4
Cc1ccc(-c2cc(C(F)(F)F)n3nc(C(=O)N4CCN5CCCC5C4)cc3n2)cc1 (stereo unspecified)	-5	0	8	7	10
N#CCc1ccc(OC[C@@H](O)CN2CCC(C(O)(c3ccccc3)c3ccccc3)CC2)cc1	x	x	-17	-8	3
SMILES	V-ATPase pHluor	PG9 binder	NPR1 activator	NPR2 activator	NR1D1 modulator
CCC(NC(=O)CCCN1C(=O)COc2ccc(C)cc21)c1ccccc1 (stereo unspecified)	x	x	-3	-3	-5
CCC(=O)Nc1cccc(NC(=O)c2ccccc2Cl)c1	2	-1	4	0	1
Cc1ccccc1NC(=O)OC1CCC12CCC(c1ccccc1)CC2 (stereo unspecified)	x	x	3	-8	7
COC(=O)c1cccc(N2C(=O)C[C@](Sc3ccc(OC)cc3)(C(=O)N3CCOCC3)[C@H]2c2ccc(OC)cc2)c1	x	x	-21	-16	6
COC(=O)C1=C(C(=O)OC)[C@@]2([C@@H](Cc3ccc(C)cc3)Nc3ccccc3)C=C[C@@H]1O2	x	x	-30	-30	-4
CCOC(=O)C1CCCN(C(=O)c2cc3nc(-c4ccc5c(c4)OCO5)cc(C(F)(F)F)n3n2)C1 (stereo unspecified)	-5	1	33	37*	-1
COC(=O)CN1C(=O)N/C(=C/c2ccc(OC)cc2)C1=O	-1	-2	-5	-4	2
O=C(O)c1ccc(/C=C/c2ccc3cccc(O)c3n2)cc1	2	-3	-3	-2	2
CCOC(=O)c1cc(-c2csc(COc3ccccc3)n2)on1	-2	1	67*	15	-3
Cc1cccc2sc(NNC(=O)c3ccc(S(=O)(=O)N4CCCC(C)C4)cc3)nc12 (stereo unspecified)	10*	-3	2	5	0
CCOC(=O)c1c(CSc2ccc(CC)cc2)oc2ccc(O)c(CN(C)C)c12	7.6*	0	-27	-14	-7
COC(=O)c1ccc(/C=C/c2ccc3cccc(OC(C)=O)c3n2)cc1	27*	-2	3	-3	0
CCN1CCCC1CNC(=O)c1cc(N)ccc1OC (stereo unspecified)	0	-2	1	6	0
CCOC(=O)c1csc(COc2ccccc2Cl)n1	-1	0	9	-5	7
C[C@]12CCC(=O)C=C1CCC1C2C(=O)C[C@@]2(C)C1CC[C@]2(O)C(=O)CO (stereo partly specified)	x	x	x	x	-5
CCOC(=O)COc1ccc(/C=C2\NC(=S)N(CC)C2=O)cc1	-5	-2	44*	51*	-7
CCOc1ccccc1NC(=O)/C(C#N)=C/c1c(C)nn(-c2ccc(F)cc2)c1Cl	-5	-5	-8	-6	-2
CCOC(=O)c1cc(-c2csc(COc3ccc(Cl)cc3)n2)on1	-2	1	58*	-4	3
CCOC(=O)c1cc(-c2csc(-c3cccc(Cl)c3)n2)on1	-1	0	19	1	0
CC1(C)CC(=O)C2=C(C1)NC(Nc1nc3ccccc3o1)=NC2c1ccccn1 (stereo unspecified)	1	0	46*	2	-2
Cc1cc(C)c(OC2(c3ccccc3)OC(=O)c3ccccc32)c(C)c1 (stereo unspecified)	19*	0	-4	-6	5
CCN1C(=O)/C(=C/c2ccc(C)s2)NC1=S	2	-12	35	38*	5
CN1C2CC[C@@H]1CC(OC(=O)[C@H](CO)c1ccccc1)C2 (stereo partly specified)	x	x	x	x	5
Cc1ccc(-c2cc(C(=O)NN=Cc3cccc(OCc4ccccc4)c3)[nH]n2)cc1C	x	x	-6	0	-4
Cc1nn(-c2ccccc2Cl)c(Cl)c1/C=C(\C#N)C(N)=O	0	-2	23	4	-3
CC1Cc2cc(/C(O)=C3/C(=O)C(=O)N(CCN4CCOCC4)C3c3cccc(Cl)c3)ccc2O1 (stereo unspecified)	0	11*	10	-6	-6
